Test [1] is described as follows: Nuclear factor erythroid 2-related factor 2/antioxidant responsive element (Nrf2/ARE) small molecule agonists: qHTS cell viability counter screen in human keratinocytes (AID 1919968; active means well fitted curve in the direction sought with a large enough effect in the repeat runs; an effect the other way counts as inactive or inconclusive; further: nearly all actives have a fitted effect of over 55% in size; further: potency means the concentration at half of the fitted maximal effect). The method, boiled down: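 Fluorescence read-out from CellTiter-Fluor after 1 h at 37 C. Wells held HaCaT-derived ARE-luciferase reporter cells (1,500/well) treated 23 h with DMSO-dissolved compounds. Run in the same wells as the luciferase agonist read.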
On the technique in general: qHTS replaces the single test concentration by a dilution series.

Test [2] in a line: Nuclear factor erythroid 2-related factor 2/antioxidant responsive element (Nrf2/ARE) small molecule agonists: luciferase reporter gene qHTS assay in human keratinocytes (AID 1919969; further: nearly all actives have a fitted effect of over 35% in size; further: potency means the concentration at half of the fitted maximal effect). (In general: In a reporter assay the amount or activity of a reporter protein is the signal.)
The target of test [3] is Gonadotropin-releasing hormone receptor (Homo sapiens) (UniProt P30968). As to the kind of experiment: Human gonadotropin-releasing hormone receptor (GnRHR) small molecule agonists, calcium flux assay in GnRHR-HEK293 cells (AID 1920063). Further: nearly all actives have a fitted effect of over 35% in size. The method, boiled down:
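Calcium-dye fluorescence, Ex/Em=480/540, recorded every 1 sec over 3 min after compound addition to GnRHR-HEK293 cells. Cells had been seeded 18 hours earlier and dye-loaded for 1 hour at 37 C. Fifteen concentrations, triplicates.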
For orientation: Calcium assays in cells follow changes in intracellular calcium, usually with a dye or a luminescent sensor.

Test [4] addresses KiSS-1 receptor (Homo sapiens) (UniProt Q969F8). Briefly: Human kisspeptin (KISS1R) small molecule agonists, calcium flux assay in KISS1R-HEK293 cells (AID 1920064; active means well fitted curve in the direction sought with a large enough effect in the repeat runs; an effect the other way counts as inactive or inconclusive). A digest of the protocol: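 Calcium flux read-out: kinetic fluorescence at Ex/Em=480/540, 1 s intervals over 3 min, after pin-tool compound addition to dye-loaded KISS1R-HEK293 cells. Fifteen concentrations, triplicates.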

A short description of test [5]: G protein-coupled receptor (GPCR) small molecule agonists, calcium flux assay: HEK293 wild type cell line counter screen (AID 1920065). The method, boiled down:
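Agonist mode; 18 h seeding at 37 C, 1 h dye load at 37 C; compounds pinned from DMSO, ATP as positive control; kinetic fluorescence 480/540 nm, 3 min, 1 s reads; 15 concentrations, triplicate.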

The nature of test [6]: p53 small molecule agonists, cell-based qHTS assay with human liver microsomes (AID 1963577). The method, boiled down: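 In this qHTS, p53 response-element beta-lactamase cells receive test compound together with a microsome/NADPH activating system (0.5 mg/mL final each) and are incubated 16 h at 37 C before LiveBLAzer fluorescence detection.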
Test [7] is described as follows: p53 small molecule agonists, cell-based qHTS assay with rat liver microsomes (AID 1963578). A digest of the protocol:
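Agonist mode in p53RE-bla reporter cells, with compounds co-incubated 16 h at 37 C alongside 0.5 mg/mL rat liver microsomes and 0.5 mg/mL NADPH (final), followed by a 2 h LiveBLAzer detection step.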

A short description of test [8]: p53 small molecule agonists, cell-based qHTS assay with human liver microsomes: qHTS cell viability counter screen (AID 1963579). Further: nearly all actives have a fitted effect of over 45% in size. A digest of the protocol: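 Metabolically activated exposure: compounds, human liver microsomes and NADPH (0.5 mg/mL final apiece) were added to p53RE-bla cells seeded 5 h earlier, left 16 h at 37 C, and then assessed for viability by CellTiter-Glo luminescence.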

The nature of test [9]: p53 small molecule agonists, cell-based qHTS assay with rat liver microsomes: qHTS cell viability counter screen (AID 1963580). Further: nearly all actives have a fitted effect of over 45% in size. A digest of the protocol:
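Cytotoxicity counter screen: intracellular ATP measured by CellTiter-Glo luminescence in the same wells as the beta-lactamase reporter read, on HCT-116 p53RE-bla cells exposed 16 h at 37 C to compounds with rat liver microsomes and NADPH, each 0.5 mg/mL final.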

Test [10] can be described thus: p53 small molecule agonists, cell-based qHTS assay: qHTS cell viability counter screen (AID 1963581). Further: nearly all actives have a fitted effect of over 45% in size. A digest of the protocol: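 Cytotoxicity read-out: ATP-based luminescence (CellTiter-Glo, 30 min RT) measured in the same wells as the p53 reporter assay, HCT-116 p53RE-bla cells, 16 h compound exposure at 37 C.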
Test [11] can be described thus: p53 small molecule agonists, cell-based qHTS assay (AID 1963582; active means well fitted activation curve with a large enough effect in the signal ratio in the repeat runs, not every such curve was filed as active; the % refers to the signal ratio). A digest of the protocol: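 Fluorescence intensity read-out of a beta-lactamase reporter under a p53 response element. Cells were exposed to DMSO-dissolved compounds for 16 h at 37 C, then developed with FRET substrate for 2 h at RT.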
Test [12] addresses 5-hydroxytryptamine receptor 2A (Homo sapiens) (UniProt P28223). Briefly: 5-hydroxytryptamine receptor 2A (HTR2A) small molecule antagonists, cell-based qHTS assay (AID 1963586). Further: nearly all actives have a fitted effect of over 45% in size. The method, boiled down:
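CHO cells stably expressing human HTR2A were plated for 18 h at 37 C, then loaded with calcium dye for 1 h. Compounds were preincubated 5 min at room temperature before DOI (4 nM solution) was added. Kinetic fluorescence was read for 3 min.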

For test [13] the target is unchanged. Briefly: 5-hydroxytryptamine receptor 2A (HTR2A) small molecule agonists, cell-based qHTS assay (AID 1963587). Further: nearly all actives have a fitted effect of over 30% in size. The method, boiled down:
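CHO cells stably expressing human HTR2A, plated 18 h, loaded with calcium dye 1 h at 37 C. Agonist mode: compounds added and intracellular calcium fluorescence recorded kinetically for 2 min at 1 sec intervals.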

The target in test [14] is Muscarinic acetylcholine receptor M1 (Homo sapiens) (UniProt P11229). As to the kind of experiment: Cholinergic receptor muscarinic 1 (CHRM1) small molecule antagonists, cell-based qHTS assay (AID 1963588). Further: nearly all actives have a fitted effect of over 40% in size. A digest of the protocol: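 Compounds were tested at 15 concentrations in three independent runs. Dye-loaded CHRM1-CHO cells were exposed 5 min at room temperature before stimulation by acetylcholine added at 50nM. Intracellular calcium was read kinetically on FDSS for 3 min.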

Test [15] has the same target. Briefly: Cholinergic receptor muscarinic 1 (CHRM1) small molecule agonists, cell-based qHTS assay (AID 1963589). Further: nearly all actives have a fitted effect of over 35% in size. The method, boiled down:
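Calcium flux read-out: kinetic fluorescence at 1 sec intervals after pin-tool compound addition to dye-loaded CHRM1-CHO cells (human M1). Agonist mode; 15 concentrations tested in triplicate independent runs.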

Test [16] in a line: cAMP Responsive Elements (CRE) small molecule antagonists, cell-based qHTS assay (AID 1963591; active means well fitted inhibition curve with a large enough effect in the signal ratio in the repeat runs, not every such curve was filed as active; the % refers to the signal ratio). The method, boiled down:
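HEK293T CRE-bla; 18 h preincubation; compound pin-transfer; NKH477 0.25 uM final, 3 h, 37 C; LiveBLAzer FRET substrate 2 h RT.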

Test [17] deals with Beta-2 adrenergic receptor (Homo sapiens) (UniProt P07550). As to the kind of experiment: Adrenergic beta2 receptor (ADRB2) small molecule antagonists, cell-based qHTS assay (AID 1963592). Further: series mostly up to about 92 µM; nearly all actives have a fitted effect of over 50% in size. A digest of the protocol:
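Assay format: CHO-ADRB2 cells, 18-20hr seeding at 37C/5% CO2, then compound plus 1nM isoproterenol agonist mix for 0.5hr RT. Homogeneous time-resolved fluorescence cAMP detection after 1hr, expressed as 665/615 nm ratio.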

Test [18] has as its target D(2) dopamine receptor (Homo sapiens) (UniProt P14416). Briefly: Dopamine D2 receptor (DRD2) small molecule agonists, cell-based qHTS assay (AID 1963594). Further: nearly all actives have a fitted effect of over 35% in size. A digest of the protocol: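 HEK293 cells stably expressing human DRD2, pre-treated with PDE inhibitor Ro20-1724 (0.1 mM final) and compound 10 min at room temperature, then stimulated with NKH477 (200nM […]) for 30 min. cAMP read by HTRF (665/620 nm).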

Test [19] shares this target. Briefly: Dopamine D2 receptor (DRD2) small molecule antagonists, cell-based qHTS assay (AID 1963595; active means well fitted inhibition curve with a large enough effect in the signal ratio in the repeat runs, with a control signal flat; the % refers to the signal ratio). A digest of the protocol: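 Stable D2 receptor HEK293 line, 24 h after seeding. Compound preincubated 10 min, then quinpirole (12 nM) with forskolin analogue NKH477 (200 nM), 30 min, room temperature. Detection by time-resolved FRET of cAMP.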
The nature of test [20]: cAMP Responsive Elements (CRE) small molecule agonists, cell-based qHTS assay (AID 1963590). A digest of the protocol: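 Beta-lactamase reporter readout: LiveBLAzer B/G FRET substrate, 2 h at room temperature, added after 3 h compound treatment of CRE-bla HEK 293T cells at 37 C/5% CO2.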

Data on eight compounds can be found in PubChem BioAssay (Tox21).

Values without a mark were called inactive. Inconclusive results are not listed. Calls of active or inactive are those of the source. Unless noted, the call rests on the fitted dose curve.
On the % scale 0 is the no-effect control and ±100 the full control effect.

Chain of 5-hydroxytryptamine receptor 2A (Homo sapiens) (P28223 whole entry, looked up): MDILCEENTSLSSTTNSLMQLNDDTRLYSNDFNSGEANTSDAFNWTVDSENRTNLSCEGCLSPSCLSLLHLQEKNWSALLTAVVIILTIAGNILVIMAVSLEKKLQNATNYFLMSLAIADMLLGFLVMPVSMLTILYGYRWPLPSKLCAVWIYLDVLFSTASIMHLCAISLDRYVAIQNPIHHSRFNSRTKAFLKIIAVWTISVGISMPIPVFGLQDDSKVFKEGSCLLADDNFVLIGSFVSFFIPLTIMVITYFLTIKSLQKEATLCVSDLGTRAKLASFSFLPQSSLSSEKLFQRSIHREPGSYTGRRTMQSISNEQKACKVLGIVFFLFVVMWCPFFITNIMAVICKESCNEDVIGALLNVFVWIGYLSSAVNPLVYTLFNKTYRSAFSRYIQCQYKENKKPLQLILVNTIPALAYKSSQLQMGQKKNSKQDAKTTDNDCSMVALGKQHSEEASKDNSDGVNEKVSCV
Chain of D(2) dopamine receptor (Homo sapiens) (P14416 whole entry, looked up): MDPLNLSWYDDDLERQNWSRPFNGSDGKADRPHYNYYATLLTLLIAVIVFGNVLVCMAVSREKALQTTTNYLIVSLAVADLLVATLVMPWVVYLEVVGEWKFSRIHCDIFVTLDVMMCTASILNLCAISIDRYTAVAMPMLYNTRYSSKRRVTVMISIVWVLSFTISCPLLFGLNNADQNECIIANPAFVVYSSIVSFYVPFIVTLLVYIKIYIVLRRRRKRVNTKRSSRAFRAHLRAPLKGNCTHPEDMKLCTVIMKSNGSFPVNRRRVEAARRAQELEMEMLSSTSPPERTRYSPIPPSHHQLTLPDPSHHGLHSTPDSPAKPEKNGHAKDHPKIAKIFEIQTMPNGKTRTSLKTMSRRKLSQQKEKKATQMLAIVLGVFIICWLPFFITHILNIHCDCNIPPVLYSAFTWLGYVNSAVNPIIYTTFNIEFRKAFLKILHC
Chain of Gonadotropin-releasing hormone receptor (Homo sapiens) (P30968 whole entry, looked up): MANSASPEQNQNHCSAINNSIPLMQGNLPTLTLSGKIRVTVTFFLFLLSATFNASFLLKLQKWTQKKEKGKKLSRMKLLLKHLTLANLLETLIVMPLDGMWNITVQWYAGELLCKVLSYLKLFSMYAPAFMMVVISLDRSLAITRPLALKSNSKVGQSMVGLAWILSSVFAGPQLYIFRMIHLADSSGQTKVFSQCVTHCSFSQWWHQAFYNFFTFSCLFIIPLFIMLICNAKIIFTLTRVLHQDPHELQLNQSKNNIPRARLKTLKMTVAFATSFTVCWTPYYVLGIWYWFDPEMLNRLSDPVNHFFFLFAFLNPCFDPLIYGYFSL
Chain of Muscarinic acetylcholine receptor M1 (Homo sapiens) (P11229 whole entry, looked up): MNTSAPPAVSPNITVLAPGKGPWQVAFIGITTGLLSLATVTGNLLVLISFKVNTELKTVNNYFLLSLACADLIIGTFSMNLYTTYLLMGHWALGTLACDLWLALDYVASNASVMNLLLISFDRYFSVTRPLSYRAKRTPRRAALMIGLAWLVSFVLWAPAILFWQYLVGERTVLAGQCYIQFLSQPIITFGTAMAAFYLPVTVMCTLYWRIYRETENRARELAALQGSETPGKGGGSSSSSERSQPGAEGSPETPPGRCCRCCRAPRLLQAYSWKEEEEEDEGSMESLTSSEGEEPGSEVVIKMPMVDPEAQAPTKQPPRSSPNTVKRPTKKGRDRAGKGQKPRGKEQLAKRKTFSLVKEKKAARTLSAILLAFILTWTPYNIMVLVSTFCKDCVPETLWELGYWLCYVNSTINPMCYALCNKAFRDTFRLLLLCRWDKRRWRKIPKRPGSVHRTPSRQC
Chain of KiSS-1 receptor (Homo sapiens) (Q969F8 whole entry, looked up): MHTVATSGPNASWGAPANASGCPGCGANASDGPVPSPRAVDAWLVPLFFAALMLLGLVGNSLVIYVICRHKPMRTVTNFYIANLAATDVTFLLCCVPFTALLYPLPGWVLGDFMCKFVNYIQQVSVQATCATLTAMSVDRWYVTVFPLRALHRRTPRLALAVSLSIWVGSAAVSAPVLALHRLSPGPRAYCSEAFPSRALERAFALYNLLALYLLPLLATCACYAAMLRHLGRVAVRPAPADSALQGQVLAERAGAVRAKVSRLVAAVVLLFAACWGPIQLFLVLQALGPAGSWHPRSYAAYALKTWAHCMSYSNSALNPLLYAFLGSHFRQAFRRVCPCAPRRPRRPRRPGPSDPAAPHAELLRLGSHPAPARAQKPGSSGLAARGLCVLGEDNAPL
Chain of Beta-2 adrenergic receptor (Homo sapiens) (P07550 whole entry, looked up): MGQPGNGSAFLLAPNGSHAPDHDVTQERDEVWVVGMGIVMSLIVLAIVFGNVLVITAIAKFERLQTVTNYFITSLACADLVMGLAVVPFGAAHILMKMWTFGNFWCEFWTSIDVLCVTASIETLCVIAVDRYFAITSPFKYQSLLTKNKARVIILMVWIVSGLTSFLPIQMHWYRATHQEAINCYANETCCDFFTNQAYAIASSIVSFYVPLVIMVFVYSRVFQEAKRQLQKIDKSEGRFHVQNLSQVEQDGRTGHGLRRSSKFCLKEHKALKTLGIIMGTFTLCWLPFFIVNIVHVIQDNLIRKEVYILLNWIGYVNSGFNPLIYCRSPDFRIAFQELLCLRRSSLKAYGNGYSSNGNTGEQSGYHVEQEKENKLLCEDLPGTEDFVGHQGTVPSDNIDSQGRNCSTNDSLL

Regarding `CCCCCC#CC(=O)OC`, the Potency result in test [1], in test [2], in test [3], in [6], in [7] and in [8] was “inactive” in each case. Further, the Potency entry in test [9], in [10], in test [11], in [12], in test [13] and in test [14] was “inactive” throughout. For the same compound, the Potency result in [15], in test [16], in [17], in test [18] and in test [19] was “inactive” throughout. The outcome in test [4] and in test [5] was inactive.

As for `Cc1cccn2c(=O)c(-c3nnn[nH]3)cnc12`, the activity change, negative = cytotoxicity in test [1] is 0.925% [at 19 µM]; in test [8] it was -18.5% [at 13.5 µM]; in [9], -1.1% [at 13.5 µM]; in test [10], -1.22% [at 13.5 µM]. Also, the activity, positive = activation in test [2] was -2.87% [at 19 µM]. Moreover, the activity change in test [3] was -0.454% [at 11.8 µM, active compounds read high]. The activation in test [4] was 0.024% [at 15.8 µM]; in [5] it was -0.181% [at 11.8 µM]; in test [6] it was 6.61% [at 13.5 µM]; in test [7] it was 0.054% [at 13.6 µM]; in test [11], 1.33% [at 13.5 µM]; in test [13] it was 1.65% [at 15.9 µM]. Also, the activation is -0.574% [at 15.8 µM] in test [15] and 2.69% [at 19 µM] in test [18]. Moreover, the figures for the activity, negative = inhibition in [12] and in [14] were 5.08% [at 12.7 µM] and -2.73% [at 12.6 µM], respectively. Further, the figures for the activity change, negative = inhibition in test [16], in test [17] and in [19] were 5.45% [at 18.9 µM], 1.4% [at 19 µM] and -1.25% [at 18.9 µM], respectively.

For the compound `O=C(O)CCCc1c[nH]c2ccccc12`, the Potency result in test [1], in [2], in test [3], in [6], in test [7] and in [8] was “inactive” in each case. Also, the Potency entry in test [9], in [10], in test [11], in test [12], in test [13] and in test [14] was “inactive” in each case. For the same compound, the Potency result in test [15], in test [17], in [18] and in test [19] was “inactive” in each case. In addition, the result in [4] and in test [5] was inactive.

As to `C=CCOC(=O)/C=C\C(=O)OCC=C`, the Potency entry in test [1], in [3], in test [6], in test [7], in test [8] and in test [9] was “inactive” each time. In addition, the Potency result in [10], in [11], in test [12], in [13], in [14] and in test [17] was “inactive” each time. Also, the Potency result in test [18] and in [19] was “inactive” throughout. Moreover, the Potency in [2] was 24.8 µM (active). For the same compound, the result in [4] and in test [5] was inactive.

`COC(=O)c1ccc(NC(C)=O)cc1OC`: the Potency result in test [1], in [2], in [3], in test [6], in test [7] and in test [8] was “inactive” each time. Moreover, the Potency result in test [9], in test [10], in test [11], in test [12], in test [13] and in [15] was “inactive” in each case. In addition, the Potency entry in test [20], in [16], in test [17], in test [18] and in test [19] was “inactive” each time. Moreover, the result in [4] and in test [5] was inactive.

With `CN1CCN(c2cc3c(cc2F)c(=O)c(C(=O)O)cn3-c2ccc(F)cc2)CC1`, in [1], the Potency is 1.88 µM (active). The Potency entry in test [2], in test [3], in test [6], in test [7], in [8] and in test [9] was “inactive” each time. For the same compound, the Potency entry in test [10], in test [11], in test [12], in test [13], in test [14] and in test [15] was “inactive” in each case. In test [18], the Potency result was “inactive”. In addition, the result in test [4] and in test [5] was inactive.

In the case of `O=C(Cn1ccnc1[N+](=O)[O-])NCCO`, the Potency result in [1], in test [2], in test [3], in test [6], in test [7] and in [8] was “inactive” each time. Further, the Potency entry in test [9], in [10], in test [11], in test [12], in test [13] and in [15] was “inactive” in each case. The Potency result in test [20], in test [16], in test [17], in test [18] and in test [19] was “inactive” each time. In addition, the result in test [4] and in test [5] was inactive.

Turning to `Cc1cc(CCCOc2c(C)cc(-c3noc(C(F)(F)F)n3)cc2C)on1`, the Potency result in test [1], in [3], in [6], in [7], in [8] and in [9] was “inactive” in each case. In addition, the Potency result in [10], in test [11], in test [12], in [13], in test [14] and in test [20] was “inactive” each time. The Potency entry in test [16] and in [19] was “inactive” in each case. Also, the Potency in test [2] was 11.9 µM (active). The result in test [4] and in test [5] was inactive.
